According to the supplement of paper PMC10849652:
Targets with a hit are over-represented here; the source holds about 8,800 in all. About 0.5% of all pairs of compound and target were hits. Values without a mark were called inactive.

Experiments:
Assay in all cases: log2 fold change, soluble protein after heating vs DMSO (PISA); higher = thermal stabilisation; K562 lysate, 10 uM; active = over 0.2 and 3.5 SD of the protein, either way, in both replicates (recomputed)
[1] = compound: CC[C@@H]1C(=O)N(C)c2cnc(Nc3ccc(C(=O)NC4CCN(C)CC4)cc3OC)nc2N1C1CCCC1
Summary of the method: (§1)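 To prepare the extract, K562 pellets were dounce-homogenised in PBS pH 7.4 with 1 mM MgCl2, giving crude material at 1 mg/mL protein. This was treated with 10 μM compound for 30 min, then heated in aliquots for 3 min over 48°C-58°C before pooling and addition of NP-40 to 0.5% at 4°C. Centrifugation at 21,000xg for 90 min left soluble protein in the supernatant, which TMTpro 16plex LC-MS/MS quantified with equalised channel sums. Results are log-two fold changes in thermal stability compared with solvent controls, from duplicates.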

[2] = compound: CCn1c(C(=O)N(C2CC2)C2CC2)cc2c3c(ncn3C)c(Nc3cc(C)n(C)n3)nc21
Summary of the method: as §1

saracatinib = compound: CN1CCN(CCOc2cc(OC3CCOCC3)c3c(Nc4c(Cl)ccc5c4OCO5)ncnc3c2)CC1 [saracatinib]
Summary of the method: as §1

Tubastatin A = compound: CN1CCc2c(c3ccccc3n2Cc2ccc(C(=O)NO)cc2)C1 [Tubastatin A]
Summary of the method: as §1

[3] = compound: CNC(=O)C1=CC=CC=C1NC2=NC(=NC=C2Cl)NC3=C(C=C(C=C3)N4CCOCC4)OC
Summary of the method: as §1

[4] = compound: CNc1nc(-c2ccc3c(N)n[nH]c3c2)cc(N2C[C@@H](C(=O)NC3CCCCC3)CC[C@H]2C)n1
Summary of the method: as §1

encorafenib = compound: COC(=O)N[C@@H](C)CNc1nccc(-c2cn(C(C)C)nc2-c2cc(Cl)cc(NS(C)(=O)=O)c2F)n1 [encorafenib]
Summary of the method: as §1

[5] = compound: COC(=O)[C@H](CCSC)NC(=O)C1=C(C=C(C=C1)NC[C@H](CS)N)C2=CC=CC=C2
Summary of the method: as §1

[6] = compound: CCCS(=O)(=O)Nc1ccc(F)c(C(=O)c2c[nH]c3ncc(Cl)cc23)c1F
Summary of the method: as §1

barasertib = compound: CCN(CCCOc1ccc2c(Nc3cc(CC(=O)Nc4cccc(F)c4)[nH]n3)ncnc2c1)CCOP(=O)(O)O [barasertib]
Summary of the method: as §1

volasertib = compound: CC[C@@H]1C(=O)N(C)c2cnc(Nc3ccc(C(=O)N[C@H]4CC[C@H](N5CCN(CC6CC6)CC5)CC4)cc3OC)nc2N1C(C)C [volasertib]
Summary of the method: as §1

[7] = compound: CCn1cc(-c2ccnc3[nH]c(-c4cccc(CN(C)C)c4)cc23)c(-c2ccc(NC(=O)N(C)C)cc2)n1
Summary of the method: as §1

[8] = compound: CN1CCC(CNc2ccc3ncc(-c4cccc(OC(F)(F)F)c4)n3n2)CC1
Summary of the method: as §1

alvocidib = compound: CN1CC[C@H](c2c(O)cc(O)c3c(=O)cc(-c4ccccc4Cl)oc23)[C@H](O)C1 [alvocidib]
Summary of the method: as §1

alisertib = compound: COc1cc(Nc2ncc3c(n2)-c2ccc(Cl)cc2C(c2c(F)cccc2OC)=NC3)ccc1C(=O)O [alisertib]
Summary of the method: as §1

[9] = compound: COc1cc2nc(-c3cc(F)ccc3O)nc(N[C@@H]3CNC[C@H]3C(C)(C)O)c2cc1OC
Summary of the method: as §1

gefitinib = compound: COc1cc2ncnc(Nc3ccc(F)c(Cl)c3)c2cc1OCCCN1CCOCC1 [gefitinib]
Summary of the method: as §1

vemurafenib = compound: CCCS(=O)(=O)Nc1ccc(F)c(C(=O)c2c[nH]c3ncc(-c4ccc(Cl)cc4)cc23)c1F [vemurafenib]
Summary of the method: as §1

sotrastaurin = compound: CN1CCN(c2nc(C3=C(c4c[nH]c5ccccc45)C(=O)NC3=O)c3ccccc3n2)CC1 [sotrastaurin]
Summary of the method: as §1

defactinib = compound: CNC(=O)c1ccc(Nc2ncc(C(F)(F)F)c(NCc3nccnc3N(C)S(C)(=O)=O)n2)cc1 [defactinib]
Summary of the method: as §1

Chain of UniProt P46939 (P46939 whole entry, looked up): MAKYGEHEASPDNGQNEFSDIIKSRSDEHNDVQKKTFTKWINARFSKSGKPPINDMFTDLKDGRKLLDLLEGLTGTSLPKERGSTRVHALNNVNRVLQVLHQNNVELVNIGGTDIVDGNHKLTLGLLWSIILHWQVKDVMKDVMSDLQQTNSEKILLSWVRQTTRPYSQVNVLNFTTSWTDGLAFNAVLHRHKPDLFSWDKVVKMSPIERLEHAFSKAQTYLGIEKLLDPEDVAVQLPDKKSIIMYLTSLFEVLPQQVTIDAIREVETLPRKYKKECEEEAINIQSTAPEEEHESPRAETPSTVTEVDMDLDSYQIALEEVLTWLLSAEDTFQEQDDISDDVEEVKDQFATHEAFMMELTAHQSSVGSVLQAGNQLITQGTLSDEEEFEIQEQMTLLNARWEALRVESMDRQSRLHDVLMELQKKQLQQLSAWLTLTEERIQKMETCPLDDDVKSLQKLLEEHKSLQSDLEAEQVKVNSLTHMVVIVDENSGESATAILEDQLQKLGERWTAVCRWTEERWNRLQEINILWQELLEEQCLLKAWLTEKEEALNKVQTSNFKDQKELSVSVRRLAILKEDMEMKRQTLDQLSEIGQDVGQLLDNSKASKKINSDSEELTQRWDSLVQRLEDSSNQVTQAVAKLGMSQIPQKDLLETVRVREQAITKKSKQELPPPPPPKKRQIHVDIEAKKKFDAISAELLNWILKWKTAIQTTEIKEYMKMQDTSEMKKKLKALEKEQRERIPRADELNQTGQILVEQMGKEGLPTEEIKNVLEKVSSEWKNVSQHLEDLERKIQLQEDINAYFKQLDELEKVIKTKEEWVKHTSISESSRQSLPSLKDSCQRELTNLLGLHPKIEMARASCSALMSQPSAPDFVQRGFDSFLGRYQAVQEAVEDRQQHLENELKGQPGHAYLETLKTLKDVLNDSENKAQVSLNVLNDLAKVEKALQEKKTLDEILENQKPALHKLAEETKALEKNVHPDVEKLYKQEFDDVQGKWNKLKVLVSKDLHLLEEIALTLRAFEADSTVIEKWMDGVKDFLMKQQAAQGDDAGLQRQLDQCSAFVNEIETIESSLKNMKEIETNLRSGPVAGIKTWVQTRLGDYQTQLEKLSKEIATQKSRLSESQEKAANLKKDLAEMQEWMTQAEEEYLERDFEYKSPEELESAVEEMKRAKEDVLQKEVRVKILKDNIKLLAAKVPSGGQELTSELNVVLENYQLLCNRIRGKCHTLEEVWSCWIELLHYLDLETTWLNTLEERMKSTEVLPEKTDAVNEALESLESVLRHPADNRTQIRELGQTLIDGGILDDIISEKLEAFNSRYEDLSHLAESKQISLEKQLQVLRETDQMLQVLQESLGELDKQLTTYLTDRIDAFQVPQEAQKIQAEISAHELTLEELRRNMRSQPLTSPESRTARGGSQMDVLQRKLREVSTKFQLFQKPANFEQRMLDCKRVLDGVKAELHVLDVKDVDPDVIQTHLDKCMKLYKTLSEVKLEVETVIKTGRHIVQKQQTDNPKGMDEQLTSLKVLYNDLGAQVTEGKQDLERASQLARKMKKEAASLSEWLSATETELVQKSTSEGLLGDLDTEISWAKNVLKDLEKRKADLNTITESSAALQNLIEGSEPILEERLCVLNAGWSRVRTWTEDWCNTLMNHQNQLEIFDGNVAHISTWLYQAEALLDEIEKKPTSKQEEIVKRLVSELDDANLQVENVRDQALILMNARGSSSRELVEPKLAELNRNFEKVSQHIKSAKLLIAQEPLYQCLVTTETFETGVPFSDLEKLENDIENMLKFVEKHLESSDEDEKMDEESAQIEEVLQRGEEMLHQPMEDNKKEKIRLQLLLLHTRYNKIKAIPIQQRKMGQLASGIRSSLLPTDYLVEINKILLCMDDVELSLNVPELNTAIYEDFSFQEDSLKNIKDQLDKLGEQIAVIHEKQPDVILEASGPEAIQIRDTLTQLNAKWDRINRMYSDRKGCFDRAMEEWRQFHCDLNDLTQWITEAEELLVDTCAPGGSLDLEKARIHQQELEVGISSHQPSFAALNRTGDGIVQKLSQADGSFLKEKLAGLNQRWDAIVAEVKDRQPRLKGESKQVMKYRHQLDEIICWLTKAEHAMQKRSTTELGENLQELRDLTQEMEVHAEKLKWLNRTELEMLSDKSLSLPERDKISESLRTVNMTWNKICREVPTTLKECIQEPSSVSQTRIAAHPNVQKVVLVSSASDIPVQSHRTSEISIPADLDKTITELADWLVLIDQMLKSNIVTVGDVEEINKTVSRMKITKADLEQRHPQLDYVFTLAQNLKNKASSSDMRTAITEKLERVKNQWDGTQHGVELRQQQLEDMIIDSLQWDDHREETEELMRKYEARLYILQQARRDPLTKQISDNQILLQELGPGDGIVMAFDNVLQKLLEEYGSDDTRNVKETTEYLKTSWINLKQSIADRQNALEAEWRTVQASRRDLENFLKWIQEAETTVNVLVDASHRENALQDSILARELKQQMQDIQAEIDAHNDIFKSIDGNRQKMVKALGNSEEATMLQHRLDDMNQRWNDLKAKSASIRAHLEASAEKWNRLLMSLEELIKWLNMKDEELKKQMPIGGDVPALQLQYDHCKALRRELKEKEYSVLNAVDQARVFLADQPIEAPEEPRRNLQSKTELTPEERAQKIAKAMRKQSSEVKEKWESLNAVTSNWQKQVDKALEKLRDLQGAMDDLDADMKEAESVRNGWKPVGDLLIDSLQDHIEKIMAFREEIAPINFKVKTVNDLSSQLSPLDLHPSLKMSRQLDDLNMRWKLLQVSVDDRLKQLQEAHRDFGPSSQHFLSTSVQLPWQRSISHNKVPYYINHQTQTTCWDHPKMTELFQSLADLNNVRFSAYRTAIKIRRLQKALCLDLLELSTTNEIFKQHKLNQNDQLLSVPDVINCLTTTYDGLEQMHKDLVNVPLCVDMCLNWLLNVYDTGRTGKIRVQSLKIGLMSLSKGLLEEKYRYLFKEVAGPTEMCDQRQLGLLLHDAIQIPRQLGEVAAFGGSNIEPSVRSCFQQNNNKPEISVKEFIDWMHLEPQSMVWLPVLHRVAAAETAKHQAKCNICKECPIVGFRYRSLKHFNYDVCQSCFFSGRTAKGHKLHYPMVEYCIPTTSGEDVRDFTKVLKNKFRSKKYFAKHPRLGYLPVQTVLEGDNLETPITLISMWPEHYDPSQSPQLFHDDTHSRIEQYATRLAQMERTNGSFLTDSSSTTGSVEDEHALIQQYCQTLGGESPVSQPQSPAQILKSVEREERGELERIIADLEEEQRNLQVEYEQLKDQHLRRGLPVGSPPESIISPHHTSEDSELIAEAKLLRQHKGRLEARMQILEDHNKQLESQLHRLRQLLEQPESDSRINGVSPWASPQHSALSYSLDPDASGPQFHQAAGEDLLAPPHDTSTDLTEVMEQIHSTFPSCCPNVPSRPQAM
Chain of UniProt Q96IR2 (Q96IR2 whole entry, looked up): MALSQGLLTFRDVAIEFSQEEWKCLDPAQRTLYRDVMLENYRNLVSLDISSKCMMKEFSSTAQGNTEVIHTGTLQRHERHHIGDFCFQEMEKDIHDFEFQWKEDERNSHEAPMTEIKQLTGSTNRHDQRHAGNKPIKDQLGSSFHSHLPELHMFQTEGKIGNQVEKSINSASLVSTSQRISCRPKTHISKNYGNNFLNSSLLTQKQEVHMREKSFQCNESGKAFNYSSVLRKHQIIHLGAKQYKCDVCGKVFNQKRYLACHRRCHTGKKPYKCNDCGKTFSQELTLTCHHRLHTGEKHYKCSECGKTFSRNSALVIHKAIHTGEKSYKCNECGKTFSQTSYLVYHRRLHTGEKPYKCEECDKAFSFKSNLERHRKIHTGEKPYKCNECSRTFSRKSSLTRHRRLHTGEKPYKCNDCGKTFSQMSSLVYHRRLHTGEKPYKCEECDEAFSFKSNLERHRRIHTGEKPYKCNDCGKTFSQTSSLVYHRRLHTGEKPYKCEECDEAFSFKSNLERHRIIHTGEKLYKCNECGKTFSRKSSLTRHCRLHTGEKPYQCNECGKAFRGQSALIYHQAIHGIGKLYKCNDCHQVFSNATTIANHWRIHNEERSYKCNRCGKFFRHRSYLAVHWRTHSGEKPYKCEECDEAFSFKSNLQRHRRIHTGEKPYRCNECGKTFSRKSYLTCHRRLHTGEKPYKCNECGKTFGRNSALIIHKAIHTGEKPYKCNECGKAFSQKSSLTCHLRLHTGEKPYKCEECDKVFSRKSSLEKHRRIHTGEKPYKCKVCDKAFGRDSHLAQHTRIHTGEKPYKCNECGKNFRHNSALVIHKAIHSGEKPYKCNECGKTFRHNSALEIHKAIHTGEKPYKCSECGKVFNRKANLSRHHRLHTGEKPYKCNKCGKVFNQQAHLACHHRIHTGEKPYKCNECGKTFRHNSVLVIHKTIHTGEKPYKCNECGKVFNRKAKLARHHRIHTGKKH
Chain of UniProt Q9UL40 (Q9UL40 whole entry, looked up): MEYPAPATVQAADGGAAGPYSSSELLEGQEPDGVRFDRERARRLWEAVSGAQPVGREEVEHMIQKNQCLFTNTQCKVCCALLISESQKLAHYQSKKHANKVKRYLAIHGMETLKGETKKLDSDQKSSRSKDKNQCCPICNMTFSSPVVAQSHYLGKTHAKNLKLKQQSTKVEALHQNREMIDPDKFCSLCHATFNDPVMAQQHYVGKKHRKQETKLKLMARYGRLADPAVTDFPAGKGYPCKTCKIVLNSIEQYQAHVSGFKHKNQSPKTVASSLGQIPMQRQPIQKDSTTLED
Chain of UniProt P58557 (P58557 whole entry, looked up): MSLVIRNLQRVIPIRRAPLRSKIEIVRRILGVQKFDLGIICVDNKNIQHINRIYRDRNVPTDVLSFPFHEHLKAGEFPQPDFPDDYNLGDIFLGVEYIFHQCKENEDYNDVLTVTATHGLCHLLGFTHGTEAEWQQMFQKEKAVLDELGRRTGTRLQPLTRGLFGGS
Chain of UniProt P40337 (P40337 whole entry, looked up): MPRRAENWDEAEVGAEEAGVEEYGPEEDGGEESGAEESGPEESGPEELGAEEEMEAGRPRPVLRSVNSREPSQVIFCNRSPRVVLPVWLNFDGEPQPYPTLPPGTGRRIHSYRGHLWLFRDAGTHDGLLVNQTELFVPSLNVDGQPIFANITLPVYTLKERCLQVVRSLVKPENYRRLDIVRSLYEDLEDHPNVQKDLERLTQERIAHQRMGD

Target | log2 fold change [1] | log2 fold change [2] | log2 fold change (saracatinib) | log2 fold change (Tubastatin A) | log2 fold change [3] | log2 fold change [4] | log2 fold change (encorafenib) | log2 fold change [5] | log2 fold change [6] | log2 fold change (barasertib) | log2 fold change (volasertib) | log2 fold change [7] | log2 fold change [8] | log2 fold change (alvocidib) | log2 fold change (alisertib) | log2 fold change [9] | log2 fold change (gefitinib) | log2 fold change (vemurafenib) | log2 fold change (sotrastaurin) | log2 fold change (defactinib)
VASN (UniProt Q6EMK4) | 0.046 | 0.023 | 0.065 | -0.161 | -0.087 | 0.096 | 0.2 | 0.02 |  |  |  |  |  |  |  |  |  |  |  | 
ZYG11A (UniProt Q6WRX3) |  | -0.035 |  | 0.018 | -0.013 |  |  |  | -0.15 | 0.286 | -0.017 | -0.16 | 0.011 | -0.18 | -0.08 | 0.212 | -0.029 |  |  | 
USP22 (UniProt Q9UPT9) | 0.026 | 0.034 | -0.026 | -0.044 | 0.034 | -0.027 | -0.007 | 0.055 |  | 0.008 |  | 0.031 | 0 | 0.102 | 0.02 |  | -0.011 | -0.019 | 0.018 | 0.017
ZKSCAN8 (UniProt Q15776) | -0.019 | -0.001 | 0.028 | -0.053 | 0.059 | 0.009 | 0.2 | -0.206 | -0.173 |  | -0.17 |  |  |  | -0.084 | -0.001 | 0 | 0.049 | 0.027 | 0.037
ZSCAN21 (UniProt Q9Y5A6) | -0.024 |  |  |  |  |  | 0.031 | 0.103 |  |  |  | 0.043 | 0.053 | -0.11 |  |  |  |  |  | 
ZNF146 (UniProt Q15072) |  |  | 0.247 |  |  | 0.12 |  |  |  |  |  |  |  |  |  |  |  |  |  | 
UTRN isoform 2 (UniProt P46939) | -0.318 |  |  |  | -0.166 |  | -0.012 | -0.037 |  | -0.019 |  | 0.148 | -0.003 | -0.084 |  |  |  |  |  | 
ZSCAN26 (UniProt Q16670) |  |  |  |  |  |  |  |  |  |  |  |  |  |  |  |  |  |  | -0.239 | 
XPOT (UniProt F5GYW6) |  |  |  |  |  |  |  |  | -0.204 |  | -0.112 |  |  |  |  | 0.121 |  |  |  | 
ZFYVE19 isoform 3 (UniProt Q96K21) |  |  |  |  |  |  |  |  | 0.048 | -0.037 | -0.231 |  |  |  |  | -0.006 |  |  |  | 
WSB1 (UniProt Q9Y6I7) |  | 0.105 | -0.159 | -0.014 |  | 0.12 |  |  |  |  |  | 0.078 | 0.08 | 0.184 |  |  |  |  |  | 
WAS (UniProt P42768) | 0.043 |  | -0.136 |  | 0.032 | 0.365 | 0.004 | 0.08 |  | 0.046 |  | 0.007 | 0.019 | -0.028 | -0.041 |  | 0.215 |  |  | 
VHL (UniProt P40337) | -0.065 | -0.054 | 0.019 | -0.117 | -0.009 | -0.047 | 0.143 | -0.047 |  | -0.005 |  | 0.11 | -0.086 | -0.06 | 0.05 |  | -0.029 | 0.027 | -0.038 | -0.034
ZNF346 (UniProt Q9UL40) | 0.029 | -0.018 | 0.001 | 0.036 | -0.009 | -0.029 | -0.006 | 0.062 | 0.007 | 0.013 | -0.047 | 0.017 | -0.051 | 0.05 | -0.03 | 0.019 | 0.046 |  | 0.011 | 
ZNF845 (UniProt Q96IR2) |  | 0.135 | -0.019 | -0.149 | 0.314 | 0.093 |  |  | -0.024 | 0.088 | -0.044 | -0.012 | 0.078 | 0.011 | -0.018 | 0.035 | 0.035 | 0.085 | -0.012 | -0.001
WEE1 (UniProt P30291) | -0.25 | -0.077 | -0.016 | -0.194 | 0.498 (active) | -0.072 | -0.035 | 0.11 | 0.056 | 0.015 | -0.032 |  |  |  | 0.018 | 0.055 | 0.129 | 0.029 | -0.1 | 0.145
UNKL (UniProt E9PDK2) | -0.075 |  | 0.002 |  |  | -0.042 | 0.044 | 0.106 |  | 0.047 |  |  |  |  |  |  |  | -0.118 | -0.05 | -0.008
VPS72 (UniProt Q15906) | -0.009 | 0.021 | 0.04 | 0.028 | 0.041 | -0.02 | -0.016 | -0.134 | -0.139 |  | 0.162 | 0.056 | 0.078 | 0 | -0.058 | -0.017 | -0.108 | 0.054 | 0.024 | -0.078
URGCP (UniProt Q8TCY9) |  | -0.069 | 0 | 0.168 |  | -0.005 |  |  |  | -0.023 |  |  |  |  | 0.003 |  | 0.006 | 0.191 |  | -0.19
WIPI2 isoform 6 (UniProt Q9Y4P8) |  |  |  |  |  |  |  |  |  | 0.04 |  | -0.24 | -0.016 | -0.015 |  |  |  |  |  | 
WAC isoform 5 (UniProt Q9BTA9) |  | 0.047 | -0.078 | -0.119 | -0.359 | -0.117 |  |  |  |  |  |  |  |  |  |  |  |  |  | 
YBEY (UniProt P58557) | -0.054 |  | -0.058 |  | -0.056 | -0.066 | -0.037 | 0.071 |  |  |  |  |  |  |  |  |  | -0.119 |  | 0.016
ZBTB40 (UniProt Q9NUA8) |  | -0.014 | -0.017 | -0.089 | 0.03 | 0.048 |  |  | -0.076 |  | 0.029 | -0.127 | 0.095 | 0.09 | -0.187 | -0.038 | -0.246 | 0.06 | -0.012 | -0.032
ZSWIM8 isoform 4 (UniProt A7E2V4) | 0.039 | 0.038 | 0.018 | 0.149 | -0.171 | -0.226 | 0.035 | -0.071 |  | 0.22 |  | -0.094 | -0.071 | 0.078 | -0.034 |  | -0.073 | -0.173 | 0.039 | 0.088
